AMA1 RON2 block = inhibitors of Plasmodium falciparum AMA1-RON2 interaction | 360,000 tested, 0.2% active | Potency, µM (highest dose often 58.2 µM), actives largely listed as inhibitors | AlphaScreen AMA1-biotinylated RON2 peptide binding | AID 720542; further: nearly all actives have a fitted effect of over 45% in size
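AMA1 (3D7) with his tag at 25 nM final met compounds first, then biotinylated RON2 peptide at 25 nM; detection used donor plus acceptor beads, 10 µg/mL apiece, read by AlphaScreen after 30 min at room temperature.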
Pf growth 48h = P. falciparum growth inhibition at 48 hours (one generation) | P. falciparum luciferase growth in erythrocytes, 48 h | Potency, µM (titrated, usually from 28.7 µM), most hits filed as inhibitors | 310,000 tested, 5.9% active
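Here the parasites carry a stable luciferase gene and grow inside erythrocytes in Albumax-based RPMI medium with compound for one erythrocytic cycle. Activity is scored as loss of luminescent signal.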
Shiga inhibitor = inhibitors of Shiga toxin in Vero cells; Vero cells, Shiga toxin protein synthesis inhibition reporter; inhibition, % at 38.7 µM; 290,000 tested, 9.2% active; in the data active means inhibition mostly above about 28%, no sharp cut-off; inactive means mostly below about 43%
CHX counter = affects cycloheximide protein synthesis inhibition readout, counter-screen; 300,000 tested, 12% active; max response, %; cell reporter, cycloheximide protein synthesis inhibition counterscreen; AID 2314; in the data active means max response mostly above about 13%, no sharp cut-off; inactive means mostly below about 14%; further: read at 38.3 µM for the half of the compounds with a filed dose
Pf growth 96h = P. falciparum growth inhibition at 96 hours; P. falciparum luciferase reporter growth, 96 h; Potency, µM (highest dose often 28.7 µM), usual class: inhibitors; 320,000 tested, 6.9% active
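Two parasite generations (96 h, 37 C, 5% CO2) of compound exposure in infected erythrocytes (0.05% parasitemia, 2% hematocrit). Luciferase-reporter P. falciparum; decreased luminescence indicates inhibited growth, aimed at apicoplast-acting delayed death.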
HCV inh = blocks hepatitis C virus; Huh7.5.1 HCVcc-Cre infection, luciferase reporter, 44 h; Potency, µM (doses to about 41.8 µM), usual class: inhibitors; 340,000 tested, 3.4% active; AID 651820
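Compounds are dispensed onto cells plated 4 h earlier at 1,000 per well, with HCVcc-Cre virus (about 0.5 moi) added next. Following 44 h of culture, luminescent signal is measured for 15 sec after 15 min with substrate at room temperature.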
A number is an active result; [ ] = another dose, or the depositor's remark. A selection: hits, their analogues and other compounds. The true share with any hit is near 21%. Unless noted, the call rests on the fitted dose curve; in most records, active means well fitted curve in the direction sought with a large enough effect; inconclusive means small, poorly fitted or top-dose-only effect, or another doubt; inactive means no such curve, though single readings can be large; an effect the other way counts as inactive or inconclusive.

COc1ccc(CCN2CC(C(=O)NCCc3ccccc3C)CCC2=O)cc1 (stereo unspecified) was read as AMA1 RON2 block inactive, Pf growth 48h inactive, Shiga inhibitor inactive, CHX counter inactive, Pf growth 96h inactive and HCV inh inactive.
Screening CC[C@H](C)[C@H](NC(=O)[C@H](Cc1cnc[nH]1)NC(=O)[C@@H](NC(=O)[C@H](CCCNC(=N)N)NC(=O)[C@H](CCCCN)NC(=O)[C@H](CCCNC(=N)N)NC(=O)[C@H](CCCCN)NC(=O)[C@@H](N)CC(N)=O)[C@@H](C)CC)C(=O)NCC(=O)N1CCC[C@H]1C(=O)NCC(=O)N[C@@H](CCCNC(=N)N)C(=O)N[C@@H](C)C(=O)N[C@@H](Cc1ccccc1)C(=O)N[C@@H](Cc1ccc(O)cc1)C(=O)N[C@H](C(=O)N[C@H](C(=O)N[C@@H](CCCCN)C(=O)N[C@@H](CC(N)=O)C(=O)N[C@H](C(=O)N[C@H](C(=O)NCC(=O)N[C@H](C(=O)N[C@H](C(=O)N[C@@H](CS)C(=O)O)[C@@H](C)CC)[C@@H](C)O)[C@@H](C)CC)[C@@H](C)CC)[C@@H](C)O)[C@@H](C)O returned Shiga inhibitor inactive and CHX counter inactive.
`CC(C)c1ccc(Nc2ncccc2C(=O)O)cc1` gave AMA1 RON2 block inactive, Pf growth 48h inactive, Shiga inhibitor inactive, CHX counter 42.9, Pf growth 96h inactive and HCV inh inactive.
Screening Cc1nc2cc(C(F)(F)F)ccc2n1C1CCN(CC(=O)NC(C)(C)C)CC1 returned AMA1 RON2 block inactive, Pf growth 48h 9.28µM, Shiga inhibitor inactive, CHX counter inactive, Pf growth 96h inactive and HCV inh inactive.
`COc1cccc(C(=O)Nc2ccc(F)c(F)c2F)c1` gave AMA1 RON2 block inactive, Pf growth 48h inactive, Shiga inhibitor 136, CHX counter 35, Pf growth 96h inactive and HCV inh inactive.
`C/C(=N\NC(=O)CN(c1ccc(Oc2ccccc2)cc1)S(C)(=O)=O)C(C)(C)C` gave AMA1 RON2 block inactive, Pf growth 48h inconclusive, Shiga inhibitor inactive, CHX counter 33, Pf growth 96h inactive and HCV inh inactive.
`CC(C)CC(=O)Nc1ccc2c(c1)nc(CCN1CCOCC1)n2C` gave AMA1 RON2 block inactive, Pf growth 48h inactive, Shiga inhibitor inactive, CHX counter inactive, Pf growth 96h inactive and HCV inh inactive.
Screening O=C(CCNC(=O)c1ccc(Cl)cc1)NCC(c1ccco1)N1CCCC1 (stereo unspecified) returned AMA1 RON2 block inactive, Pf growth 48h 11.7µM, Pf growth 96h inconclusive and HCV inh inactive.
For CC1=NN(c2ccccc2)C(=O)C1=Cc1ccccc1 the results were AMA1 RON2 block inactive.
For O=C(O)c1ccccc1CSc1nnc2c(n1)[nH]c1ccccc12 the results were AMA1 RON2 block inactive, Pf growth 48h inactive, Shiga inhibitor inactive, CHX counter inactive, Pf growth 96h inactive and HCV inh inactive.
Screening C/C(=N\NC(=O)c1cccc(Cl)c1)c1cccc(NC(=O)c2ccco2)c1 returned AMA1 RON2 block inactive, Pf growth 48h inconclusive, Shiga inhibitor 91, CHX counter 24, Pf growth 96h 12µM and HCV inh inconclusive.
Screening O=C(COC(=O)c1cc2ccccc2cc1O)Nc1ccccc1F returned AMA1 RON2 block inactive and HCV inh inactive.
For CC1(C(=O)NS(=O)(=O)c2cccc(F)c2)CCN1C(=O)CCc1ccccc1 (stereo unspecified) the results were AMA1 RON2 block inactive.
For c1ccc2c(c1)oc1c(NCCN3CCOCC3)ncnc12 the results were AMA1 RON2 block inactive, Pf growth 48h inactive, Shiga inhibitor inactive, CHX counter inactive and Pf growth 96h inconclusive.
`Cc1ccc(O)c(N=CC2=C(O)c3ccccc3C2=O)c1` gave AMA1 RON2 block inactive, Pf growth 48h inconclusive, Shiga inhibitor 109, CHX counter 33, Pf growth 96h inactive and HCV inh inconclusive.
Screening O=C(COC(=O)c1ccc2ncsc2c1)Nc1ncc(Cl)cc1Cl returned AMA1 RON2 block inactive[11.6 µM], Pf growth 48h inactive, Shiga inhibitor inactive, CHX counter 37, Pf growth 96h inactive and HCV inh inactive.
C/C(=N\NC(=O)c1cccnc1)c1ccc(OC2OCCOC2Oc2ccc(/C(C)=N/NC(=O)c3cccnc3)cc2)cc1 (stereo unspecified) was read as AMA1 RON2 block inactive, Pf growth 48h inactive, Shiga inhibitor 54, CHX counter 16, Pf growth 96h inactive and HCV inh inconclusive.
O=C(NCc1cccs1)C1CCN(S(=O)(=O)c2ccc(Br)s2)CC1 was read as AMA1 RON2 block inactive, Shiga inhibitor inactive, CHX counter inactive, Pf growth 96h inactive and HCV inh inactive.
Screening c1csc(CNc2ccc3c(c2)OCCO3)c1 returned AMA1 RON2 block inactive, Pf growth 48h inactive, Shiga inhibitor 93, CHX counter 111, Pf growth 96h inactive and HCV inh inconclusive.
For N/C(=N\OS(=O)(=O)c1ccccc1)c1ccncc1 the results were AMA1 RON2 block inactive, Pf growth 48h inconclusive, Shiga inhibitor inactive, CHX counter inactive, Pf growth 96h 8.28µM and HCV inh inactive.
For CCOC(=O)CSc1nc2ccc(C)cc2cc1C#N the results were AMA1 RON2 block inactive, Pf growth 48h inactive, Shiga inhibitor 80, CHX counter 59 and HCV inh inactive.
Cc1cccc(C(=O)NCC(=O)Nc2ccncc2)c1 was read as AMA1 RON2 block inactive, Pf growth 48h inactive, Pf growth 96h inactive and HCV inh inactive.
For CCOC(=O)c1c(C)[nH]c(C)c1S(=O)(=O)NCC(=O)Nc1ccccn1 the results were AMA1 RON2 block inactive, Pf growth 48h inactive, Shiga inhibitor inactive, CHX counter inactive, Pf growth 96h inactive and HCV inh inactive.
For Cc1csc(SCC(=O)Nc2ccccc2C)n1 the results were AMA1 RON2 block inactive, Pf growth 48h inactive, Pf growth 96h inactive and HCV inh inactive.
For COC(=O)[C@]12CCCCC=C1N(Cc1ccc3c(c1)OCO3)C(=O)[C@H](CC(=O)N1CCSCC1)C2 the results were AMA1 RON2 block inactive.
O=C(COc1coc(CN2CCc3ccccc3C2)cc1=O)Nc1ccc(F)cc1 was read as AMA1 RON2 block inactive, Pf growth 48h inactive, Pf growth 96h inconclusive and HCV inh inactive.
For Cn1c(=O)c(C(=O)COC(=O)c2cc(C3CC3)nc3ccccc23)c(N)n(Cc2ccccc2)c1=O the results were AMA1 RON2 block inactive, Pf growth 48h inconclusive, Shiga inhibitor inactive, CHX counter inactive, Pf growth 96h 9.3µM and HCV inh 3.5µM.
For OC1Cc2ccccc2C1Nc1cccc(C(F)(F)F)c1 (stereo unspecified) the results were AMA1 RON2 block inactive and HCV inh inactive.
For CC(=O)Nc1ccc(-c2csc(-c3cccnc3)n2)cc1 the results were AMA1 RON2 block inactive, Pf growth 48h inactive, Shiga inhibitor 111, CHX counter 72, Pf growth 96h inactive and HCV inh inconclusive.
Screening COC(=O)c1c(C)nc(C)c(C(=O)OC)c1-c1cccs1 returned AMA1 RON2 block inactive, Pf growth 48h inactive, Shiga inhibitor inactive, CHX counter inactive, Pf growth 96h inconclusive and HCV inh inactive.
`CCOC(=O)CN1C(=O)N[C@@H](CCc2ccccc2)[C@H](C(=O)OC)[C@H]1C` gave AMA1 RON2 block inactive and HCV inh inactive.
